Screening results from PubChem BioAssay.
Pol kappa inh-1: qHTS for Inhibitors of Polymerase Kappa. actives 0.53% (n = 400,000). Potency, µM (series often up to 107 µM), inactives show at the highest dose activity, negative = inhibition, most hits filed as inhibitors. purified Pol kappa, fluorescent DNA synthesis assay, 10 min; also: potency is read from the fitted curve at half-maximal effect; % is scaled to controls: 0 for no effect and ±100 for the full control effect
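Inhibition of 10 nM Pol kappa is measured by a fluorescent read-out at 0 and 10 min following addition of 50 nM substrate (final), with a 15-min room-temperature compound preincubation.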
Pol eta inh-1: qHTS for Inhibitors of Polymerase Eta. DNA polymerase eta (Homo sapiens), Q9Y253. recombinant Pol eta, fluorescent DNA replication assay. Potency, µM (top dose mostly 114 µM), inactives show top-dose activity change, negative = inhibition, usual class: inhibitors. actives 1.2% (n = 390,000). AID 588591, 2011; also: potency is read from the fitted curve at half-maximal effect; % is scaled to controls: 0 for no effect and ±100 for the full control effect
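Fluorescent replication assay: 50 nM final substrate added after a 15 min room-temperature compound preincubation with 10 nM enzyme. Signal taken at 0 min and again at 10 min.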
PI5P4Ka inh: qHTS for Inhibitors of phosphatidylinositol 5-phosphate 4-kinase (PI5P4K); Phosphatidylinositol 5-phosphate 4-kinase type-2 alpha (Homo sapiens), P48426; PI5P4Kalpha enzyme, ADP-Glo luminescence, 60 min; hits give low values; max response, %; actives 1.2% (n = 330,000); AID 652105, 2013; active = max response of -50% or lower; inconclusive = between -30% and -50%; inactive = -30% or higher; also: value at the top dose of about 77 µM; % is scaled to controls: 0 for no effect and ±100 for the full control effect
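qHTS, 1536-well: enzyme/substrate mix, compound by pin tool, 5 microM ATP final; RT 60 min; ADP-Glo reagents 1 (45 min) then 2 (30 min); luminescence.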
Pol beta inh: qHTS Assay for Inhibitors of DNA Polymerase Beta; Potency, µM (top dose mostly 114 µM), inactives show at the top dose activity change, negative = inhibition, usual class: inhibitors; Pol beta primer extension/strand displacement, fluorescence kinetic; P06746; actives 1.3% (n = 340,000); also: potency is read from the fitted curve at half-maximal effect; % is scaled to controls: 0 for no effect and ±100 for the full control effect
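Pol beta (10 nM) and compounds were preincubated 15 min at room temperature, then 50 nM substrate (final) started primer extension/strand displacement. Reads were taken at 0 and 10 min; concentration-response data were fitted to a four-parameter Hill equation.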
Pol iota inh: qHTS for Inhibitors of Polymerase Iota | Pol iota fluorescent replication assay, 10 min | Potency, µM (series often up to 115 µM), inactives show at the top dose activity, negative = inhibition, usual class: inhibitors | actives 1% (n = 390,000) | AID 588590, 2011; also: potency is read from the fitted curve at half-maximal effect
Target sequence (Q9UNA4 whole entry, looked up): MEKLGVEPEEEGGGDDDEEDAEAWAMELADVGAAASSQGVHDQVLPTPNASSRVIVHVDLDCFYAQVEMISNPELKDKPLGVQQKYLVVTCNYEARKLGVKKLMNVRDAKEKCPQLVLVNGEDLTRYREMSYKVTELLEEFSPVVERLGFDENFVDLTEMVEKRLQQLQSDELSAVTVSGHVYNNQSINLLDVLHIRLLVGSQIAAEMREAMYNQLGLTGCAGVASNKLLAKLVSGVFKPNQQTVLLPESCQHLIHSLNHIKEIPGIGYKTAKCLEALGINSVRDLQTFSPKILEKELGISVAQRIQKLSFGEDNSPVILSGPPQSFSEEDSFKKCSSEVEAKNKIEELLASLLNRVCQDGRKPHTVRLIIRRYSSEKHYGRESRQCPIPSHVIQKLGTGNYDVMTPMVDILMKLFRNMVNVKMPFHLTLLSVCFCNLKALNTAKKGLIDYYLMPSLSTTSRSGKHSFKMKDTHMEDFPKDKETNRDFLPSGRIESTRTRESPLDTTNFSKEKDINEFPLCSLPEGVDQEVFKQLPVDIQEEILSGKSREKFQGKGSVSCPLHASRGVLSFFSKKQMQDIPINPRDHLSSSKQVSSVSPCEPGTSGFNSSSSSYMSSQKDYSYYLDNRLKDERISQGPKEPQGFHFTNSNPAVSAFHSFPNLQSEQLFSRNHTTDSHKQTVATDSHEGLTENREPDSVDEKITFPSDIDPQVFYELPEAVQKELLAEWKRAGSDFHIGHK
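Pol iota at 10 nM preincubated 15 min with compounds at room temperature; reaction started with fluorescent substrate, 50 nM final. Fluorescence read kinetically at 0 and 10 min; buffer-only wells as negative control.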
PI4K2A inh: qHTS for small molecular inhibitors of PI4K2A; activity change, negative = inhibition, % at 76.9 µM; purified PI4K2A, ADP-Glo luminescence, 1 h; hits give low values; Phosphatidylinositol 4-kinase type 2-alpha (Homo sapiens), Q9BTU6; AID 1346378, 2018; actives 0.13% (n = 420,000); in the data active = activity change below about -50%; inconclusive = mostly about -30% to -49%;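 also: -100% = wells without enzyme as full effect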
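ADP-Glo luminescence measured ADP generated by PI4K2A enzyme (4 ug/mL before mixing) with 1.2 mM PI substrate (pre-mix) and 300 microM ATP (pre-mix). Tris pH7.5 buffer with MgCl2, Triton X-100; 1 h reaction at ambient temperature.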
TbPGK inh: qHTS for inhibitors of Phosphogylcerate Kinase: Hit Validation Screen | shares compounds with Pol kappa inh-1 | TbPGK coupled GAPDH assay, Kinase-Glo luminescence | Potency, µM (doses to about 57.5 µM), for inactives: top-dose activity change, negative = inhibition, usual class: inhibitors | actives 79% (n = 500); also: potency is read from the fitted curve at half-maximal effect; % is scaled to controls: 0 for no effect and ±100 for the full control effect; nearly all actives have a fitted effect of over 65% in size
Pol iota confirm: qHTS for Inhibitors of Polymerase Iota: Confirmatory Assay for Cherry-picked Compounds; shares compounds with Pol kappa inh-1; Pol iota primer extension, TAMRA/BHQ fluorescence; Potency, µM, hits mostly inhibitors; actives 77% (n = 1,500); also: potency is read from the fitted curve at half-maximal effect
Pol kappa inh-2: qHTS for Inhibitors of Polymerase Kappa: Confirmatory Assay for Cherry-picked Compounds. shares compounds with Pol eta inh-1. purified Pol-kappa, fluorescent strand-displacement substrate. Potency, µM, usual class: inhibitors. actives 76% (n = 920); also: potency is read from the fitted curve at half-maximal effect
Pol eta inh-2: qHTS for Inhibitors of Polymerase Eta: Confirmatory Assay for Cherry-picked Compounds; actives 64% (n = 2,600); shares compounds with Pol eta inh-1; Pol eta primer extension, TAMRA/BHQ fluorescence, 10 min; Potency, µM, hits mostly inhibitors; also: potency is read from the fitted curve at half-maximal effect
* = called active by the depositor; ? = inconclusive; / = no result shown; [ ] = another dose, or the depositor's remark. Compounds with a hit are over-represented: about 2.8% of the library has one in this group of screens. Unless noted, calls follow the shape of the dose curve; as a rule, active = well fitted curve in the direction sought with a large enough effect; inconclusive = small, poorly fitted or top-dose-only effect, or another doubt; inactive = no such curve, though single readings can be large; an effect the other way counts as inactive or inconclusive.

SMILES	Pol kappa inh-1	Pol eta inh-1	PI5P4Ka inh	Pol beta inh	Pol iota inh	PI4K2A inh	Pol iota confirm	Pol kappa inh-2	Pol eta inh-2	others
O=C(Nc1ccc(-c2nc3ccc(NC(=O)c4cccs4)cc3[nH]2)cc1)c1cccs1	?	?	?	10µM*	20µM*	1	38*	/	67*
COC(=O)c1ccccc1NC(=O)CSc1nc(N)cc(N)n1	-11%	-12%	-1	-3%	-7%	4	/	/	/
Cc1cc(C=O)c(C)n1-c1ccc(Cl)c(C(=O)O)c1	22µM*	3.2µM*	-54*	3.2µM*	5.6µM*	-5	11*	/	6*	TbPGK inh=12µM*
N[C@@H](CCCP(=O)(O)O)C(=O)O	2%[19.4 µM]	/	/	/	/	/	/	/	/
Nc1ccc(N2CCCCC2)cc1N1CCCCC1	-18%	-12%	5	21%	8%	-7	/	/	/
Cc1c(N=Nc2c(-c3ccc([N+](=O)[O-])cc3)[nH]n(C(N)=S)c2=O)cccc1[N+](=O)[O-]	?	50µM*	-62*	-21%	?	-5	?	/	?
Cc1nnc(N2C(=O)c3oc4ccccc4c(=O)c3C2c2ccco2)s1 (stereo not drawn)	?	?	-17	20µM*	?	-5	?	/	?
CC(c1c[nH]c2ccccc12)c1c[nH]c2ccc(Br)cc12 (stereo not drawn)	/	/	/	/	/	1	/	/	/
COc1cccc(Cn2c(=O)cnc3cnc(OC)nc32)c1	4%[60.1 µM]	/	/	/	/	/	/	/	/
COc1cccc2c1Oc1ncccc1N(C(=O)CCC(=O)NCc1ccc(C)cc1)C2	-5%	-11%	-3	-2%	?	-1	/	/	/
CC1=NN(c2ccc(C(=O)O)c(N)c2)C(=O)C1	89µM*	22µM*	-2	10µM*	1.3µM*	?	60*	/	34*
Cc1cc[n+](-c2[nH]c(=O)sc2/C=N/N=C(\[O-])c2ccccc2)cc1	?	?	?	14µM*	25µM*	2	38*	/	27*
